High-throughput results: PubChem BioAssay, several laboratories
NR5A2 inv ag: inverse agonists of human LRH-1 (NR5A2); HEK293T StAR-luciferase reporter, LRH-1 transfected, 24 h; inhibition, % at 3.6 µM; actives 0.13% (n = 360,000);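 active = inhibition above the mean inhibition of all tested compounds plus 3 SD, cut at about 73% in these data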;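 note: 0% = DMSO wells and 100% = reporter-only cells lacking LRH-1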
SRC2 inh: inhibits human steroid receptor coactivator 2 | Q15596 | HEK293 GAL4-SRC2 luciferase reporter, luminescence | inhibition, % at 9 µM | actives 0.17% (n = 370,000) | AID 651957;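 active = inhibition above the mean inhibition of all tested compounds plus 3 SD, set per campaign, cut at about 52% in these data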;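 note: 0% = DMSO treated cells and 100% = cells given Gossypol at 36 µM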
NCOA3 inh: inhibitors of human steroid receptor coactivator 3 (SRC3); Q9Y6Q9; HEK293 GAL4-SRC3 luciferase reporter, luminescence; inhibition, % at 3.6 µM; actives 0.17% (n = 360,000); AID 588352;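 active = inhibition above a per-campaign cutoff, the mean of all compounds plus 3 SD, cut at about 60% in these data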;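 note: 0% = DMSO-treated cells and 100% = gossypol-treated cells at 36 µM; higher means less SRC3-driven luciferase light from the GAL4 reporter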
SRC1 inh: inhibitors of human steroid receptor coactivator 1 (SRC1). Q15788. HEK293 GAL4-SRC1 luciferase reporter, luminescence. inhibition, % at 3.6 µM. actives 0.12% (n = 360,000);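 active = inhibition above the campaign mean plus 3 SD, with each screening campaign given its own cutoff, cut at about 60% in these data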;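 note: 0% = DMSO treated cells and 100% = gossypol at 36 µM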
NR2F2 inh: blocks human COUP-TFII nuclear receptor. HEK293T NGFI-A luciferase reporter, luminescence. actives 0.7% (n = 370,000). inhibition, % at 8.6 µM. P24468;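 active = inhibition above a per-plate cutoff, mean inhibition of test wells between control levels plus 3 SD, cut at about 38% in these data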;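 note: cells cotransfected with COUP-TFII expression vector driving the NGFI-A reporter; 0% = median of COUP-TF2 test wells and 100% = reporter-only cells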
Gli-Sufu block: antagonists of Gli-Sufu signaling; Sufu-KO-LIGHT fibroblasts, Gli luciferase reporter luminescence; actives 0.74% (n = 340,000); inhibition, % at 5 µM;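 active = inhibition above about 55%, limit read from the data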;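 note: 0% = DMSO-treated cells and 100% = wells with medium but no cells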
VP16 Luc counter: inhibits VP16 reporter, flagging COUP-TFII antagonist hits; AID 687007; inhibition, % at 8.5 µM; shares compounds with NR2F2 inh; actives 25% (n = 2,500); HEK293 Gal4-VP16 luciferase reporter, luminescence; in the data active = inhibition above about 13%
NR2F2 inh conf: confirmation of human COUP-TFII (NR2F2) inhibitors. shares compounds with NR2F2 inh. HEK293 NGFI-A luciferase reporter, luminescence. inhibition, % at 8.5 µM. actives 45% (n = 2,500);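 active = mean inhibition over three repeats above a set limit taken from the earlier primary screen, cut at about 38% in these data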;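 note: 100% = cells given the luciferase reporter alone without the COUP-TF2 vector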
* marks the source's active call; other numbers are inactive results; x = no result shown. In the library only some 1.3% were active in any assay of this set; here they are far more common.

SMILES	NR5A2 inv ag	SRC2 inh	NCOA3 inh	SRC1 inh	NR2F2 inh	Gli-Sufu block	VP16 Luc counter	NR2F2 inh conf
Cc1cc(C)c(CN2CCN(C(=O)Cn3cnc4c(OCc5ccccc5)ncnc43)CC2)c(C)c1	32	22	25	26	63*	46	-5	64*
CCCCCCn1c(NCC)nc2c1c(=O)n(C)c(=O)n2C	45	11	30	25	57*	13	11	49*
Cc1ccc(C(=O)C[n+]2cc(-c3ccc(C)cc3)n3c2CCCCC3)cc1	74*	17	54	22	46*	88*	9	37
O=C(CSc1nc2c([nH]c3ccccc32)c(=O)n1-c1ccccc1)N1CCOCC1	0	-20	0	0	4	8	x	x
CC(C)Nc1ncnc2c1ncn2[C@H]1CN(Cc2ccc(-c3ccccc3)cc2)C[C@@H](CO)O1	24	24	-3	18	49*	x	3	18
CCn1c(/C=C/N(C(C)=O)c2ccccc2)[n+](CCCS(=O)(=O)[O-])c2cc(Cl)c(Cl)cc21	2	8	8	6	-30	-10	x	x
Cc1cc(CNC(=O)Cc2ccccc2)c2ccccc2n1	-38	-30	10	-1	-24	0	x	x
O=C(CN1CCCc2ccccc21)NCc1ccc(Cl)cc1	x	7	x	x	-7	x	x	x
CC[n+]1cccc(-c2nc3ccccc3s2)c1	16	45	24	21	24	-2	x	x
CC1(C(=O)Nc2ccc3c(c2)OCO3)CCN1C(=O)Cc1ccc(-c2ccccc2)cc1 (stereo unspecified)	30	8	-3	15	43*	x	0	33
Cc1ccccc1Nc1nc(NCc2ccco2)c2ccccc2n1	-35	-9	-24	-38	-32	27	x	x
C=C1C(=O)OC2C1CCC(C)C1C=CC(=O)C12C (stereo unspecified)	-21	-19	-10	-29	-27	-3	x	x
CC(=O)N(CCc1ccccc1)c1ccc2c(c1)C1CC2CCN1C(=O)OCc1ccccc1 (stereo unspecified)	-14	34	0	5	38*	x	-5	7
COC(=O)[C@]12C[C@H](CC(=O)NCCCN3CCCC3=O)C(=O)N(Cc3cccc4ccccc34)C1=C[C@H](C(C)(C)C)O[C@@H]2C	x	-9	x	x	2	x	x	x
CN(c1cccc(NC(=O)c2ccc(N(C)S(=O)(=O)c3ccccc3)cc2)c1)S(C)(=O)=O	28	12	23	21	63*	20	-5	28
CCOC(=O)c1cccc(NC(=O)CN(C)S(=O)(=O)c2ccco2)c1	x	-28	x	x	-9	x	x	x
COc1ccc2[nH]c3c(NCCC4=CCCCC4)ncnc3c2c1	-79	-33	-46	-51	54*	68*	-137	21
CC(C)c1ccc(/C=N/Nc2ccc(C(=O)O)cc2)cc1	-97	1	36	36	52*	-43	-119	37*
CC(=O)c1cccc(NC(=O)C2Cc3c(-c4cccc(C(C)=O)c4)ccnc3O2)c1 (stereo unspecified)	3	-21	7	16	48*	x	5	16
CCOC(=O)c1cnc(-n2nc(C)cc2C)nc1NCCc1ccccc1	2	2	25	11	48*	29	-12	10
Cc1cc(/C=C2\SC(=S)N(C)C2=O)c(C)n1-c1ccc(O)cc1	72	73*	81*	80*	84*	-27	68*	98*
Cc1ccc2c(c1)c(/C=C/c1cc[n+](C)cc1)c(C)n2C	60	-42	33	42	54*	57*	10	31
O=C(Nc1nc(-c2ccccc2)cs1)c1ccccc1NS(=O)(=O)c1ccc(F)cc1	75*	25	60	44	55*	53	-4	32
O=C(c1cccc(F)c1)N1CCCC(c2nc(-c3cccs3)no2)C1 (stereo unspecified)	x	-4	x	x	-7	x	x	x
COCC(=O)N(C)[C@H]1C[C@H]2c3[nH]c4c(-c5ccc6c(c5)OCO6)cccc4c3CCN2C(=O)[C@H]1[C@H](C)O	x	12	x	x	-7	x	x	x
SMILES	NR5A2 inv ag	SRC2 inh	NCOA3 inh	SRC1 inh	NR2F2 inh	Gli-Sufu block	VP16 Luc counter	NR2F2 inh conf
CC(=O)c1cn(CC(=O)Nc2ccc(C)cc2C)c2ccccc12	52	25	33	22	50*	44	14*	54*
COC(=O)C1CN(Cc2ccc(F)cc2)CCS(=O)(=O)N1Cc1cn(Cc2ccccc2)nn1 (stereo unspecified)	x	5	x	x	8	x	x	x
C[C@H](O)[C@@H]1C(=O)N2CCc3c([nH]c4c(-c5ccc6c(c5)OCO6)cccc34)[C@@H]2C[C@@H]1N(C)C(=O)c1ccccc1F	x	4	x	x	-7	x	x	x
CCNC(=O)N(C)[C@H]1C[C@H]2c3[nH]c4c(-c5cccc(C)c5)cccc4c3CCN2C[C@H]1[C@H](C)O	x	-5	x	x	12	x	x	x
O=c1cc(-c2ccc(O)cc2)oc2c1ccc1ccccc12	-14	-24	12	4	5	-22	x	x
CCOCCOC(=O)c1[nH]c2c(c1C)C(=O)CC(c1ccc(OC)c(OC)c1)C2 (stereo unspecified)	9	2	6	-2	46*	7	-4	7
C#CCN1CC(N(C)CCOC(=O)c2cc(C)cc(C)c2)CS1(=O)=O (stereo unspecified)	x	3	x	x	-6	x	x	x
O=C(c1ccc2c(=O)n(Cc3ccc(Cl)cc3)c(=S)[nH]c2c1)N1CCCC1	14	-18	25	3	-5	0	x	x
O=c1cc(-c2ccc(O)cc2)oc2ccc3ccccc3c12	21	46	28	12	55*	4	14*	46*
O=C(CCl)N1CCN2C(=O)c3ccccc3C12c1ccc(Cl)cc1 (stereo unspecified)	14	24	0	-12	6	3	x	x
Cc1ccc(-c2csc(=Nc3cccnc3)n2CCCn2ccnc2)cc1C	16	62*	56	63*	55*	46	18*	45*
COC(=O)c1[nH]c2c(c1C)C(=O)CC(c1ccc(OC)cc1)C2 (stereo unspecified)	-17	-9	-14	10	2	10	x	x
Clc1ccc(CN2CCN(N=Cc3ccncc3)CC2)cc1	x	33	x	x	50*	x	13	35
O=C(OC12CCCN(C1)/C(=C/c1cccc(Cl)c1)C2)c1ccccc1 (stereo unspecified)	x	12	x	x	7	x	x	x
COC(=O)C1CN(Cc2ccccc2)CCS(=O)(=O)N1Cc1ccc(Cl)cc1 (stereo unspecified)	x	16	x	x	3	x	x	x
CCN(c1ccccc1)S(=O)(=O)c1cc(C(=O)Nc2ccc(F)c(F)c2)ccc1F	34	3	12	14	44*	5	-9	28
Cc1cc(OCC(=O)Nc2ccncc2)ccc1Cl	18	13	10	0	20	-14	x	x
Oc1ccc(Oc2ccc3c(C(F)(F)F)cc(C(F)(F)F)nc3n2)cc1	18	11	23	-3	49*	8	-12	37*
Cc1noc(C)c1COC(=O)c1cccc(S(=O)(=O)N2CCCCCC2)c1	11	40	37	9	60*	8	4	36
